D1 potentiator: human D1 dopamine receptor positive modulation. P21728. HEK293 TREx D1 cells, calcium flux, dopamine EC20 potentiation. potentiation, % at 10 µM. actives 0.036% (n = 360,000); in the data active = potentiation above about 30%; also: 0% is about no effect
D1 agonist: activates the human D1 dopamine receptor; P21728; HEK293 T-REx D1 cells, calcium flux, agonist mode; activation, % at 2 µM; actives 1% (n = 360,000); AID 504660; in the data active = activation above about 30%; also: 0% is about no effect
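Agonism was scored from calcium flux recorded over 180 s (1 read/s) after pintool compound addition, following a 10-cycle baseline. Cells were inducible force-coupled HEK293 TREx D1, plated overnight at 30 C and loaded with no-wash calcium dye.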
Eya2 inh: inhibitors of human Eya2 phosphatase activity; recombinant Eya2, OMFP fluorescence dephosphorylation (OMFP is methylfluorescein phosphate); Potency, µM (series often up to 76.9 µM), inactives show top-dose activity, negative = inhibition, hits mostly inhibitors; actives 0.006% (n = 330,000); AID 488837; also: potency is read from the fitted curve at half-maximal effect; % is scaled to controls: 0 for no effect and ±100 for the full control effect
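Eya2 protein (added as 0.2 uM solution) was preincubated with compound for 10 min at ambient temperature in 50 mM HEPES pH 7.5, 50 mM NaCl, 5 uM MgCl2, 0.05% BSA, 1 mM DTT. OMFP (added at 50 uM) then reacted 10 min; fluorescence read at 485/525 nm.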
GALK inh: inhibitors of human galactokinase | P51570 | Purified GALK, Kinase-Glo residual ATP luminescence | Potency, µM (series often up to 57.5 µM), inactives show top-dose activity change, negative = inhibition, hits mostly inhibitors | actives 0.007% (n = 270,000) | AID 1868; also: potency is read from the fitted curve at half-maximal effect; % is scaled to controls: 0 for no effect and ±100 for the full control effect
Target sequence (P51570 whole entry, looked up): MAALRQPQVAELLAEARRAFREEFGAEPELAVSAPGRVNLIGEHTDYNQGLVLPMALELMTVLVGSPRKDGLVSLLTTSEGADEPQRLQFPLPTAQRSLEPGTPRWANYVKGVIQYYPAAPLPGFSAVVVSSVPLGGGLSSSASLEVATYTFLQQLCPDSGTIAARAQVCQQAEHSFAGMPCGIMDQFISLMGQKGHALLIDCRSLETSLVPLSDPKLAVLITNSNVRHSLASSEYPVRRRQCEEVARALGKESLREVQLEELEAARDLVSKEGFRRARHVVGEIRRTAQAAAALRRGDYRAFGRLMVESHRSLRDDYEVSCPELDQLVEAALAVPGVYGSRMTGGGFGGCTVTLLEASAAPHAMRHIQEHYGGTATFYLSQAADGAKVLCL
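The enzyme phosphorylates galactose (100 uM) using ATP (35 uM); inhibition is detected as higher residual ATP, quantified by bioluminescence after 1 h reaction at room temperature, pH 8.0.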
D1 antag: blocks dopamine activation of the human D1 receptor. activity change, negative = inhibition, % at 10 µM. P21728. HEK293 TREx D1 cells, calcium flux, dopamine EC80; hits give low values. actives 3.2% (n = 360,000). AID 504652; in the data active = activity change below about -30%; also: % is scaled to controls: 0 for no effect and ±100 for the full control effect
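Kinetic fluorescence of a calcium dye serves as the read-out. D1-expressing Hek293 Trex cells, induced overnight at 30 C, are exposed to compound for 180 s before an EC80 dopamine addition, then read 180 s further.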
USP2a block: inhibitors of human ubiquitin-specific protease USP2a. actives 0.01% (n = 330,000). USP2 core, Ub-CHOP2 coupled fluorogenic reporter, 485/531. AID 463254. O75604. Potency, µM (highest dose often 38.3 µM), inactives show at the top dose activity change, negative = inhibition, most hits filed as inhibitors;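 also: potency is read from the fitted curve at half-maximal effect; plate controls were DMSO wells for no effect and full inhibition by NEM control for full effect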
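Deubiquitinase activity read as fluorescence (485/531 nm) after Ub-CHOP2 cleavage activates the enterokinase reporter on its substrate; USP2 core 10nM, Ub-CHOP2 and substrate 25nM each, 30min compound preincubation then 60min RT; data normalized to NEM, curves fitted.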
An asterisk follows results filed as active; / = not tested or not shown; ! = not active in a repeat. In the library only some 3.9% were active in any assay of this set; here they are far more common. Unless noted, calls follow the shape of the dose curve; as a rule, active = well fitted inhibition curve with a large enough effect; inconclusive = small, poorly fitted or top-dose-only effect, or effect the other way; inactive = flat fitted curve, though single readings scatter.

SMILES	D1 potentiator	D1 agonist	Eya2 inh	GALK inh	D1 antag	USP2a block
CN(CC(=O)Nc1cccc(F)c1)C(=O)c1ccc(-n2cncn2)c([N+](=O)[O-])c1	-6	-1	12%	/	-40*	2%
COc1ccccc1NC(=O)/C(=C\c1cccnc1)NC(=O)c1ccc(C)cc1	3	2	-10%	-2%	-32*	2%
COc1cccc(CNc2nc3c(-c4ccccc4)nnn3c3ccccc23)c1	-5	1	/	/	-23	/
C=C(C)COc1ccc(C2NC(=O)c3ccccc3O2)cc1OCC (configuration not stated)	-13	4	-2%	-1%	-49*	-1%
COc1ccc(C(=O)Nc2nc3n(n2)C(c2ccc(Cl)cc2)C=C(c2ccccc2)N3)cc1OC (configuration not stated)	-1	39*	/	/	-2	/
CCNc1ccc(C(=O)OCC(=O)NCc2ccccc2Cl)cc1[N+](=O)[O-]	-1	2	-1%	0%	-88*	5%
COc1ccc(S(=O)(=O)N(CC(=O)O)c2ccc(C)cc2)cc1	3	3	-1%	3%	-50*	2%
Oc1cccc(Nc2cc(-c3ccccc3)ncn2)c1	-2	0	/	/	0	/
O=C(NCc1ccccc1CN1CCCC1)c1ccc(OCc2cscn2)cc1	/	13	9%	/	-17	-1%
COc1ccc(NC(=O)Cn2nc(C)c3nn(-c4ccc(Cl)cc4)c(C)c3c2=O)cc1	1	2	/	/	-17	/
COC1OC(COC(=O)c2ccccc2)C(OC(=O)c2ccccc2)C1OC(=O)c1ccccc1 (configuration not stated)	-3	12	-6%	-2%	6	-11%
CC1CCc2c(sc(NC(=O)C3c4ccccc4Oc4ccccc43)c2C#N)C1 (configuration not stated)	0	0	/	/	5	/
CN(C)C1(CNC(=O)COc2cccc(Cl)c2)CCCCC1	3	3	/	/	-2	/
CCNC(=S)N1CCN(c2ccc([N+](=O)[O-])cc2)CC1	-1	3	4%	-3%	-9	-1%
COc1cccc(NC(=O)CSc2nc(C)c(Cc3ccccc3)c(=O)[nH]2)c1	-1	2	/	/	-73*	/
CC(=O)c1ccc(N(CC(=O)NC2CCCC2)C(=O)CCC(=O)Nc2cc(C)on2)cc1	-7	1	-18%	-1%	-36*	-1%
N#Cc1ccc(-c2ccccc2)nc1SCCN1CCOCC1	-7	-2	-4%	0%	-9	3%
CCOc1cc(-c2sc(Nc3ccc(CC)cc3)n[n+]2-c2ccccc2)ccc1OC	-2	0	18%	/	-4	0%
Nc1ncc(S(=O)(=O)N2CCN(c3ccccc3)CC2)cn1	-1	1	/	/	14	/
CCO/N=C/C(=O)Nc1ccc(F)cc1F	-2	0	8%	1%	-75*	-1%
CCN1/C(=C\C=C2\C(=O)N(c3ccccc3)C(=S)N2C)Sc2ccccc21	1	1	-20%	5%	-12	-10%
O=C(CSc1ccccn1)Nc1ccc(Cl)c([N+](=O)[O-])c1	-5	8	-12%	-1%	-34*	2%
CCOc1ccc(C2=Nn3c(nnc3-c3ccco3)SC2)cc1	-4	1	7%	2%	-31*	1%
C/C(=C\c1ccccc1)CN1CCN(c2ccccc2)CC1	-8	1	-27%	0%	-38*	-1%
CC(C)c1ccc2c(c1)-c1ccccc1S(=O)(=O)N2CC(=O)N1CCCCC1	-1	2	/	/	-1	/
SMILES	D1 potentiator	D1 agonist	Eya2 inh	GALK inh	D1 antag	USP2a block
COc1ccccc1CNC(=O)Cc1csc(NC(=O)Nc2ccccc2OC)n1	-5	3	22%	/	5	3%
COC(=O)CCn1c(C)cc(C(=O)COc2ccccc2C(N)=O)c1C	-8	19	10%	9%	-56*	5%
CCNC(=O)c1cnc2c(-c3ccccc3)c(C)nn2c1C	-5	2	/	/	-20	/
NS(=O)(=O)c1ccc(CCNC(=O)c2ccc(Cl)nc2)cc1	-1	3	-28%	/	2	5%
O=C(COC(=O)c1ncc(Cl)c(Cl)c1Cl)NC1CCCCCC1	-2	1	-1%	/	-44*	-1%
Cc1ccc(C(=O)NC(=S)N2CCN(c3cc(C)ccc3C)CC2)cc1	-8	4	-8%	2%	-9	1%
COc1ccc(CCNC(=O)CCCn2c(=O)c3ccccc3n(Cc3ccccc3C)c2=O)cc1OC	3	-1	/	/	-33*	/
COCCn1c(SCC(=O)Nc2cc(Cl)ccc2OC)nc2c([nH]c3ccccc32)c1=O	-2	2	/	/	-2	/
CCCCOc1ccc(C(=O)NCCc2cccs2)cc1	-2	14	0%	8%	-32*	5%
CC1Cc2cc(S(=O)(=O)CCC(=O)N3CCN(c4ccccc4)CC3)ccc2N1C(=O)C1CC1 (configuration not stated)	-11	7	8%	-2%	-31*	1%
CCCS(=O)(=O)N1CCCC(C(=O)NCCc2ccc(Cl)cc2)C1 (configuration not stated)	5	1	5%	-1%	-31*	2%
CN1/C(=C\C(=O)COC(=O)Cn2nnc(-c3ccccc3)n2)C(C)(C)c2ccccc21	-5	6	3%	2%	-35*	2%
Cc1ccc(Cl)cc1N1CCN(Cc2nnc(-c3ccc4c(c3)OCO4)o2)CC1	7	4	/	/	-20	/
Cc1ccc2nc(CN3CCN(S(=O)(=O)c4ccc(C(C)C)cc4)CC3)oc2c1	0	2	/	/	-27	/
CN(C)C(=O)/C(=C/c1ccc(-c2cccc([N+](=O)[O-])c2)o1)NC(=O)c1ccccc1	-2	5	1%	-2%	-56*	1%
CCNC(=O)N1CCN(CCCC(c2ccc(F)cc2)c2ccc(F)cc2)CC1	-4	21	-3%	/	-73*	2%
Cc1ccc(NC(=O)c2cc(S(=O)(=O)N(C)C3CCCCC3)ccc2F)cc1C	-2	0	/	/	11	/
CCCCCCCCCCCCCCCC[N+](C)(C)CC	-7	41*	2%	/	-25	3%

Bioassay records from PubChem BioAssay.
